Measured values taken from PubChem BioAssay AID1159580 (chemical genetic matrix, 2015).
Hit rate of the full screen: of about 5,500 compounds, about 2,000 (36%) were called active. Roughly 18% stayed inconclusive and do not appear here. No stated cut-off is given here; in the data, active means normalized growth mostly below about 0.91 (no sharp cut-off); inconclusive means no clear call, values can overlap the other calls; inactive means mostly above about 0.92. The list shows a part of the results.

Test: chemical genetic growth profiling, strain panel (AID 1159580);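 further: tested at 20 µM; growth read once vehicle control cultures reached saturation at 30 °C; 1 = growth at the plate median or of vehicle wells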
Conditions: S. cerevisiae deletion strains, growth OD

Measured: normalized growth

OC(CCN1CCCCC1)(c1ccccc1)C1CC2C=CC1C2 (centres undefined)
inactive: locus YAL021C, strain ccr4, stronger effect = lower value 1.01 | locus YAL026C, strain drs2, stronger effect = lower value 1 | locus YAL030W, strain snc1, stronger effect = lower value 1.02 | locus YBL061C, strain skt5, stronger effect = lower value 1.02 | locus YBR009C, strain hhf1, stronger effect = lower value 0.985 | locus YBR023C, strain chs3, stronger effect = lower value 0.999 | locus YBR171W, strain sec66, stronger effect = lower value 1 | locus YBR231C, strain swc5, stronger effect = lower value 0.999 | locus YBR279W, strain paf1, stronger effect = lower value 0.99 | locus YCL011C, strain gbp2, stronger effect = lower value 1.01 | locus YCL016C, strain dcc1, stronger effect = lower value 1.04 | locus YCL061C, strain MRC1, stronger effect = lower value 0.996 | locus YCL069W, strain vba3, stronger effect = lower value 0.977 | locus YCR088W, strain abp1, stronger effect = lower value 1 | locus YDL005C, strain med2, stronger effect = lower value 1 | locus YDL040C, strain nat1, stronger effect = lower value 1 | locus YDR001C, strain nth1, stronger effect = lower value 0.997 | locus YDR069C, strain doa4, stronger effect = lower value 1.02 | locus YDR137W, strain rgp1, stronger effect = lower value 1.01 | locus YDR159W, strain sac3, stronger effect = lower value 0.992 | locus YDR195W, strain ref2 1.01 | locus YDR297W, strain sur2, stronger effect = lower value 1 | locus YDR334W, strain swr1, stronger effect = lower value 0.965 | locus YDR335W, strain msn5, stronger effect = lower value 1 | locus YDR392W, strain spt3, stronger effect = lower value 1.03 | locus YEL003W, strain gim4, stronger effect = lower value 0.993 | locus YEL037C, strain rad23, stronger effect = lower value 0.988 | locus YEL061C, strain CIN8 (second series), stronger effect = lower value 0.983 | locus YER015W, strain faa2, stronger effect = lower value 1 | locus YER016W, strain bim1, stronger effect = lower value 1.03 | locus YER111C, strain swi4, stronger effect = lower value 1 | locus YER155C, strain BEM2 (second series), stronger effect = lower value 1.01 | locus YFR010W, strain ubp6, stronger effect = lower value 0.966 | locus YGL167C, strain pmr1, stronger effect = lower value 1 | locus YGL173C, strain kem1, stronger effect = lower value 1.01 | locus YGL227W, strain vid30, stronger effect = lower value 0.989 | locus YGL240W, strain doc1, stronger effect = lower value 0.994 | locus YGL253W, strain hxk2, stronger effect = lower value 1.01 | locus YHR013C, strain ard1, stronger effect = lower value 1.03 | locus YHR027C, strain rpn1, stronger effect = lower value 0.991 | locus YHR030C, strain SLT2, stronger effect = lower value 0.977 | locus YHR079C, strain IRE1, stronger effect = lower value 0.996 | locus YHR142W, strain chs7, stronger effect = lower value 1 | locus YJL092W, strain hpr5, stronger effect = lower value 1.01 | locus YJL095W, strain BCK1 (second series), stronger effect = lower value 1 | locus YJL095W, strain BCK1, stronger effect = lower value 0.996 | locus YJL115W, strain asf1, stronger effect = lower value 0.984 | locus YJL129C, strain trk1, stronger effect = lower value 0.987 | locus YJL154C, strain vps35, stronger effect = lower value 0.987 | locus YJL164C, strain tpk1, stronger effect = lower value 0.997 | locus YJL166W, strain qcr8, stronger effect = lower value 0.982 | locus YJR066W, strain TOR1, stronger effect = lower value 0.935 | locus YKL160W, strain elf1, stronger effect = lower value 1.03 | locus YKR026C, strain gcn3, stronger effect = lower value 0.987 | locus YKR091W, strain srl3, stronger effect = lower value 1 | locus YLL001W, strain dnm1, stronger effect = lower value 0.993 | locus YLL026W, stronger effect = lower value 0.997 | locus YLL041C, strain sdh2, stronger effect = lower value 1.03 | locus YLR027C, strain aat2, stronger effect = lower value 1 | locus YLR113W, strain HOG1, stronger effect = lower value 0.987 | locus YLR221C, strain rsa3, stronger effect = lower value 0.993 | locus YLR258W, strain gsy2, stronger effect = lower value 0.998 | locus YLR262C, strain YPT6 (second series), stronger effect = lower value 0.984 | locus YLR320W, strain mms22, stronger effect = lower value 0.979 | locus YLR342W, strain FKS1, stronger effect = lower value 1.01 | locus YLR357W, strain rsc2, stronger effect = lower value 0.995 | locus YLR370C, strain arc18, stronger effect = lower value 1.01 | locus YLR384C, strain iki3, stronger effect = lower value 1.01 | locus YML120C, strain ndi1, stronger effect = lower value 0.981 | locus YMR058W, strain fet3, stronger effect = lower value 1 | locus YMR125W, strain sto1, stronger effect = lower value 0.985 | locus YMR129W, stronger effect = lower value 1 | locus YMR205C, strain PFK2, stronger effect = lower value 1.01 | locus YMR231W, strain pep5, stronger effect = lower value 0.995 | locus YNL071W, strain lat1, stronger effect = lower value 0.985 | locus YNL183C, strain NPR1, stronger effect = lower value 0.951 | locus YNL209W, strain ssb2, stronger effect = lower value 0.995 | locus YNL248C, strain rpa49, stronger effect = lower value 1 | locus YNL322C, strain KRE1 (second series), stronger effect = lower value 0.995 | locus YNR049C, strain mso1, stronger effect = lower value 1.01 | locus YOR001W, strain rrp6, stronger effect = lower value 0.949 | locus YOR070C, strain gyp1, stronger effect = lower value 0.989 | locus YOR080W, strain dia2, stronger effect = lower value 1 | locus YOR083W, strain WHI5, stronger effect = lower value 1.03 | locus YOR106W, strain vam3, stronger effect = lower value 0.995 | locus YOR231W, strain MKK1, stronger effect = lower value 0.991 | locus YOR265W, strain rbl2, stronger effect = lower value 1.01 | locus YOR270C, strain vph1, stronger effect = lower value 0.929 | locus YOR290C, strain snf2, stronger effect = lower value 1.06 | locus YPL051W, strain arl3, stronger effect = lower value 1.01 | locus YPL078C, strain atp4, stronger effect = lower value 1.02 | locus YPL106C, strain sse1, stronger effect = lower value 1.05 | locus YPL240C, strain hsp82, stronger effect = lower value 0.982 | locus YPL256C, strain CLN2, stronger effect = lower value 0.978
